Vaccinia stage – Vaccinia orthopox stage-specific inhibition; Vaccinia-infected cells, mCherry/Venus stage reporter fluorescence; hits give low values; activity change (mCherry), % (concentration not given with the values); 89,000 tested, 0.01% active; in the data active = activity change below about -37%, passing the limit was not always enough; tested in A549 cells
* marks the source's active call; other numbers are inactive results. Shown is part of a subset that was picked to be rich in hits.

SMILES	Vaccinia stage
O=C(C[C@@H]1CC[C@H]2[C@@H](COC[C@H](O)CN2Cc2cccc(Cl)c2)O1)Nc1nccs1	-28
O=C(C[C@@H]1C[C@H]2c3cc(NC(=O)Nc4ccccc4)ccc3O[C@H]2[C@H](CO)O1)NCc1ccncc1	0
Cc1noc(C)c1NC(=O)N[C@@H]1C=C[C@@H](CC(=O)NCc2ccc(Cl)c(Cl)c2)O[C@H]1CO	11
CCCNC(=O)[C@@H]1[C@@H](CO)[C@@H]2Cn3c(ccc(C4=CCCC4)c3=O)[C@H]1N2C(=O)CC	9
COCCNC(=O)C[C@@H]1CC[C@H]2[C@@H](COC[C@@H](O)CN2S(=O)(=O)c2ccccc2C)O1	-2
C[C@@H]1CN([C@@H](C)CO)C(=O)c2cc(NS(=O)(=O)c3ccc(F)cc3)ccc2O[C@@H](C)CCCCO[C@@H]1CN(C)C(=O)Nc1cccc2ccccc12	36
C[C@@H](O)C#Cc1ccc2c(c1)O[C@@H](CN(C)Cc1ccc(-c3ccccc3)cc1)[C@@H](C)CN([C@@H](C)CO)S2(=O)=O	-92*
C[C@@H]1CCCCO[C@H](CN(C)C(=O)Nc2ccc(F)cc2)[C@H](C)CN([C@@H](C)CO)C(=O)c2cc(NC(=O)CCCN(C)C)ccc2O1	18
CN(C)C(=O)c1ccc(-c2cccc(-c3nc(C(=O)NCc4ccccc4)cc4c3[C@H](CCO)N([S@@](=O)C(C)(C)C)C4)c2)cc1	-24
C[C@@H]1CN([C@@H](C)CO)S(=O)(=O)c2ccc(-c3ccncc3)cc2O[C@H]1CN(C)C(=O)CN(C)C	14
CN(C)C(=O)c1ccc(-c2cccc(-c3nc(C(=O)NC4CCCC4)cc4c3[C@@H](CCO)N([S@](=O)C(C)(C)C)C4)c2)cc1	-17
COc1ccc2c3c([nH]c2c1)[C@@H](CO)N(C(=O)c1ccccc1)CC31CN(C)C1	3
C[C@@H]1CN([C@H](C)CO)S(=O)(=O)c2ccc(C#CC3(O)CCCC3)cc2O[C@@H]1CN(C)C(=O)Cc1cccnc1	32
C[C@H]1CCCCO[C@H](CN(C)C(=O)Nc2ccc(C(F)(F)F)cc2)[C@@H](C)CN([C@@H](C)CO)C(=O)c2cc(NC(=O)Nc3ccc4c(c3)OCO4)ccc2O1	-8
O=C(c1ccccc1F)N1C[C@@H]2O[C@H](CNS(=O)(=O)c3ccccc3)CC[C@@H]21	1
Cc1cccc(S(=O)(=O)NC[C@@H]2CC[C@H]3NC[C@H]3O2)c1	6
O=C(C[C@H]1CC[C@@H](NC(=O)CCN2CCCCC2)[C@H](CO)O1)Nc1ccccc1	4
O=C(O)[C@@H]1[C@@H](CO)[C@@H]2Cn3c(ccc(-c4cncnc4)c3=O)[C@@H]2N1C(=O)C1CCCC1	6
O=C(C[C@H]1C=C[C@@H](NS(=O)(=O)c2ccccc2F)[C@H](CO)O1)NCCCN1CCOCC1	12
O=C(NCC[C@@H]1CC[C@@H](NS(=O)(=O)Cc2ccccc2)[C@H](CO)O1)C1CCC1	2
O=C(C1=C[C@@H](c2ccc(Br)cc2)C[C@@H](OCc2ccc(CO)cc2)O1)N1CCCC1	5
CC(=O)N1CC2(C1)[C@@H](c1ccccc1)[C@@H](CO)N2CC1CCOCC1	10
O=C(NCC[C@H]1CC[C@H](NC(=O)C2CC2)[C@H](CO)O1)c1ccc(F)cc1	-6
C[C@@H]1CN([C@H](C)CO)C(=O)c2cc(C3=CCCC3)cnc2O[C@@H]1CN(C)Cc1ccccn1	13
O=S(=O)(NC[C@@H]1CC[C@H]2[C@H](CN2Cc2cccc(-c3ccccn3)c2)O1)c1ccccc1	6
SMILES	Vaccinia stage
C[C@@H]1CN([C@@H](C)CO)S(=O)(=O)c2ccc(C#Cc3ccncc3)cc2O[C@H]1CN(C)S(=O)(=O)c1ccc(F)cc1	-29
C[C@@H]1CN([C@@H](C)CO)C(=O)c2cc(NC(=O)C3CCCCC3)ccc2O[C@H]1CN(C)Cc1ccc(-c2ccccc2)cc1	-11
CO[C@H]1CN(C)C(=O)c2cc(NC(=O)Nc3ccccc3)ccc2OC[C@H](C)N(C(=O)CN(C)C)C[C@H]1C	18
OC[C@H]1Nc2ccc(-c3ccccc3)cc2[C@H]2[C@@H]1CCN2Cc1ccc(F)cc1	-50*
COc1ccccc1-c1ccc2c(c1)O[C@H](CN(C)C(=O)c1ccccc1)[C@@H](C)CN([C@H](C)CO)S2(=O)=O	4
CC(C)(O)c1cn([C@@H]2C[C@@H]3O[C@@H](CO)CC[C@@H]3O[C@@H]2CCc2ccc(-c3ccncc3)cc2)nn1	14
C/C=C/CN(C(=O)C#Cc1ccccc1)[C@H](CO[Si](C)(C)C(C)(C)C)c1ccccc1	-9
CC(=O)N[C@@H]1CC[C@@H](CCNC(=O)Nc2ccc(C(F)(F)F)cc2)O[C@@H]1CO	-9
CCCN(C)C[C@@H]1Oc2cc(C#CC3CCCC3)ccc2S(=O)(=O)N([C@@H](C)CO)C[C@@H]1C	-15
CCC(=O)Nc1ccc2c(c1)OC[C@H](C)N(Cc1cccnc1)C[C@H](C)[C@@H](OC)CN(C)C2=O	17
C[C@H](CO)N1C[C@H](C)[C@H](CN(C)S(=O)(=O)c2ccc(F)cc2)Oc2cc(C#Cc3ccncc3)ccc2S1(=O)=O	-20
COc1cccc(C#Cc2cnc3c(c2)C(=O)N([C@@H](C)CO)C[C@@H](C)[C@H](CN(C)C(=O)C2CC2)O3)c1	6
COc1ccc(NC(=O)Nc2ccc3c(c2)CC(=O)N([C@H](C)CO)C[C@H](C)[C@@H](CN(C)S(=O)(=O)c2ccc(C)cc2)O3)cc1	-17
C[C@@H]1CN([C@H](C)CO)C(=O)Cc2cc(NS(=O)(=O)c3cn(C)cn3)ccc2O[C@@H]1CN(C)Cc1ccc(C(=O)Nc2ccccc2N)cc1	-1
C[C@@H]1CCCCO[C@@H](CN(C)Cc2ccc(C(=O)Nc3ccccc3N)cc2)[C@@H](C)CN([C@H](C)CO)C(=O)c2cc(NC(=O)Cc3ccccc3)ccc2O1	-7
C[C@@H]1CCCCO[C@@H](CN(C)C(=O)CCCN(C)C)[C@H](C)CN([C@@H](C)CO)C(=O)c2cc(NC(=O)Nc3ccc(F)cc3)ccc2O1	9
CO[C@@H]1CN(C)C(=O)c2cc(NS(=O)(=O)CC(F)(F)F)ccc2OC[C@H](C)N(C(=O)NC(C)C)C[C@@H]1C	-1
CCS(=O)(=O)N[C@H]1C=C[C@@H](CC(=O)NCc2ccc(Cl)cc2)O[C@H]1CO	11
COCC(=O)N1C[C@H](C)[C@@H](OC)CN(C)C(=O)c2cc(NS(C)(=O)=O)ccc2OC[C@H]1C	12
OC[C@@H]1Nc2ccc(-c3cccc(F)c3)cc2[C@@H]2[C@H]1CCN2Cc1ccc(F)cc1	-18
CCCC#Cc1cnc2c(c1)C(=O)N([C@@H](C)CO)C[C@H](C)[C@H](CN(C)C(=O)Nc1ccc(OC)cc1)O2	8
COc1cccc(-c2cn(CC[C@@H]3CC[C@@H](NS(=O)(=O)Cc4ccccc4)[C@H](CO)O3)nn2)c1	-20
O=C(C[C@@H]1C=C[C@H](NC(=O)Nc2cc(F)ccc2F)[C@@H](CO)O1)NCc1ccccn1	-2
CC(C)NC(=O)Nc1ccc2c(c1)C(=O)N([C@H](C)CO)C[C@H](C)[C@H](CN(C)Cc1ccc(-c3ccccc3)cc1)O2	-18
C[C@H]1CN([C@@H](C)CO)C(=O)Cc2cc(NC(=O)c3ccncc3)ccc2O[C@H]1CN(C)S(C)(=O)=O	20
CC(C)NC(=O)N1CC2(C1)[C@@H](c1ccccc1)[C@H](CO)N2C(=O)C1CC1	19
CCCN1C[C@@H](C)[C@@H](OC)CN(C)C(=O)c2ccc(NC(=O)C3CC3)cc2OC[C@H]1C	3
COc1ccccc1-c1ccc2c(c1)[C@@H]1[C@@H](CCN1C(=O)C1CCOCC1)[C@H](CO)N2	-2
Cc1ccc(S(=O)(=O)N(C)C[C@H]2Oc3cc(C#Cc4ccncc4)ccc3S(=O)(=O)N([C@@H](C)CO)C[C@H]2C)cc1	-46*
